Screening data as filed in PubChem BioAssay.
Vaccinia Venus = inhibitors of vaccinia virus (Venus reporter). Vaccinia virus Venus reporter expression, fluorescence. Potency, µM (doses to about 36.5 µM), most hits filed as inhibitors. actives 0.46% (n = 330,000); calls by dose curve; tested in A549 cells; also: nearly all actives have a fitted effect of over 30% in size
HCMV inh = human cytomegalovirus inhibition; HFF cells, HCMV-luciferase reporter, 72 h; active compounds read low; activity change, negative = inhibition, % at 57.5 µM; actives 4.5% (n = 410,000); AID 1259415; in the data active = activity change below about -60%; inconclusive = no clear call, values can overlap the other calls; inactive = above about -39%
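HFF cells seeded 16 h at 37C, treated with compounds, infected with luciferase-reporter HCMV at MOI 1 PFU/cell; luciferase read at 72 h post infection, normalized to buffer-only and Salinomycin controls.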
Marburg entry inh = blocks Marburg virus binding to or entry into cells; Marburg virus pseudotyped entry inhibition, cell reporter; Potency, µM (series often up to 37.8 µM), hits mostly inhibitors; actives 1.8% (n = 300,000); AID 540276; calls by dose curve; tested in HEK293 cells
Lassa entry inh = Lassa virus entry inhibition | Lassa virus pseudotype entry inhibition, cell reporter | Potency, µM (top dose mostly 37.9 µM), actives largely listed as inhibitors | actives 1.2% (n = 300,000) | AID 540256; calls by dose curve; tested in HEK293 cells; also: nearly all actives have a fitted effect of over 50% in size
FMDV inh = foot and mouth disease virus antiviral activity; Potency, µM (highest dose often 57.9 µM), actives largely listed as inhibitors; actives 1.2% (n = 410,000); AID 1159524; FMDV antiviral cell-based qHTS; calls by dose curve; tested in HEK293T cells; also: read-out not given here; nearly all actives have a fitted effect of over 45% in size
VACV mCherry inh = vaccinia inhibition (mCherry reporter). Vaccinia virus mCherry reporter infection, fluorescence. Potency, µM (highest dose often 36.5 µM), hits mostly inhibitors. actives 0.63% (n = 310,000); calls by dose curve; tested in A549 cells; also: nearly all actives have a fitted effect of over 35% in size
A number is an active result; ! = not active in a repeat. Sampled rows, rich in hits. Any-hit rate of the full collection: about 6.5%.

COc1ccc(N=C2c3ccccc3-c3ccc([N+](=O)[O-])cc32)cc1 was read as Vaccinia Venus inactive, HCMV inh inactive, Marburg entry inh inconclusive, Lassa entry inh inconclusive, FMDV inh inactive and VACV mCherry inh inactive.
`COC(=O)C(O)(c1ccccc1)C(Nc1ccc(OC)cc1)c1ccc(Br)cc1` (configuration not stated) gave HCMV inh inactive.
Oc1ccc(Cl)cc1CN1CCOc2c(O)cc(-c3nc4ccccc4s3)cc2C1 was read as Vaccinia Venus inactive, FMDV inh inactive and VACV mCherry inh inactive.
For Cc1cccc(N2CCN(C(=O)C3CCC(CNS(=O)(=O)c4cccs4)CC3)CC2)c1C (configuration not stated) the results were Vaccinia Venus inconclusive, HCMV inh -60.6, Marburg entry inh inconclusive, Lassa entry inh inconclusive, FMDV inh inactive and VACV mCherry inh inconclusive.
CC(C)CCn1c(N2CCC(C(N)=O)CC2)nc2c1c(=O)[nH]c(=O)n2C was read as Vaccinia Venus inactive, HCMV inh -94, Marburg entry inh inactive, Lassa entry inh inactive, FMDV inh inactive and VACV mCherry inh inactive.
CCCNC(=O)N1[C@@H]2Cn3c(cccc3=O)[C@H]1[C@@H](C(=O)OC)[C@@H]2CO was read as HCMV inh inactive.
For COc1ccc(CCNc2c(C)c(C)nc3ncnn23)cc1 the results were Vaccinia Venus inconclusive, HCMV inh -89, Marburg entry inh inconclusive, Lassa entry inh inconclusive, FMDV inh inconclusive and VACV mCherry inh inconclusive.
`O=S(=O)(NCc1nc(N2CCCC2)c2cc(Cl)ccc2n1)c1ccccc1OC(F)(F)F` gave Vaccinia Venus inactive, FMDV inh inactive and VACV mCherry inh inactive.
Screening COc1ccc(OC)c(C2C(C(=O)Nc3ccc(C)cc3C)=C(C)Nc3c(C(=O)Nc4ccc(F)cc4)cnn32)c1 (configuration not stated) returned Vaccinia Venus inactive, HCMV inh inactive, Lassa entry inh inactive, FMDV inh inactive and VACV mCherry inh inactive.
Cc1ccc(Nc2nc(C)c(NC(=O)c3ccc(C)cc3)c(Nc3ccc(C)cc3)n2)cc1 was read as Vaccinia Venus inactive, HCMV inh -62.7, Marburg entry inh inconclusive, Lassa entry inh inactive, FMDV inh inactive and VACV mCherry inh inactive.
OCCCCNCc1ccc(OCc2ccc(Cl)cc2Cl)cc1 was read as Vaccinia Venus inconclusive, HCMV inh inactive, Marburg entry inh 5.8µM, Lassa entry inh inconclusive and VACV mCherry inh 28.2µM.
For CCOC(=O)c1c(NC(C)=O)sc2c(OCC(O)CNC(C)(C)C)c(Br)ccc12 (configuration not stated) the results were HCMV inh -84.9 and FMDV inh inactive.
For COc1ccc(NC(=O)c2ccco2)cc1NC(=O)c1cccc(C)c1OC the results were Vaccinia Venus inactive, HCMV inh inconclusive, Marburg entry inh inconclusive, Lassa entry inh inconclusive, FMDV inh inactive and VACV mCherry inh inactive.
CCN1CCN(CCNC(=O)c2ccc(/C=C3/Sc4ccccc4N(Cc4cccc(Cl)c4)C3=O)cc2)CC1 was read as Vaccinia Venus inconclusive, HCMV inh -103.3, Marburg entry inh inconclusive, Lassa entry inh inconclusive, FMDV inh inactive and VACV mCherry inh inactive.
`CN1CCN(CCOCCOc2ccc(Br)cc2Cl)CC1` gave HCMV inh inactive and FMDV inh inactive.
For CN(C)CC1CCC/C(=C\c2ccc(OC(=O)c3ccc(Cl)cc3)cc2)C1=O (configuration not stated) the results were Vaccinia Venus inconclusive, HCMV inh -97, Marburg entry inh inconclusive, Lassa entry inh inconclusive, FMDV inh inconclusive and VACV mCherry inh inactive.
Screening O=C(NNc1c(Cl)cccc1Cl)c1c(F)cccc1Cl returned Vaccinia Venus inactive, HCMV inh inactive, Marburg entry inh inactive, Lassa entry inh inactive, FMDV inh inactive and VACV mCherry inh inactive.
CN(C)CC1CCC/C(=C\c2ccc(OC(=O)/C=C/c3ccccc3)cc2)C1=O (configuration not stated) was read as Vaccinia Venus inactive, HCMV inh inactive, Marburg entry inh inactive, Lassa entry inh inactive, FMDV inh 40µM and VACV mCherry inh inactive.
Screening CCCC[C@]12Cc3cc(C#N)ccc3[C@H](O1)c1c(cc(C)n(-c3ccccc3)c1=O)O2 returned Marburg entry inh inactive.
CC(=C/c1ccccc1)/C=N/n1c(-c2ccncc2)n[nH]c1=S was read as Vaccinia Venus inactive, HCMV inh inconclusive, Marburg entry inh inactive, Lassa entry inh inactive, FMDV inh inactive and VACV mCherry inh inactive.
`COc1ccc(C2C(C#N)=C(C)NC3=C2S(=O)(=O)c2ccccc23)cc1` (configuration not stated) gave HCMV inh -107.9, Marburg entry inh inactive, Lassa entry inh inactive and FMDV inh inactive.
Screening Cn1nc(C(F)(F)F)c2cc(NC(=O)OCc3ccc(C(C)(C)C)cc3)sc21 returned Vaccinia Venus inactive, HCMV inh inactive, Marburg entry inh inconclusive, Lassa entry inh inconclusive, FMDV inh 22µM and VACV mCherry inh inactive.
`Cc1ccc(S(=O)(=O)N2CCCCC2)cc1NCC(=O)Nc1ccc(Br)cc1F` gave Vaccinia Venus inconclusive, HCMV inh -85.8, FMDV inh inconclusive and VACV mCherry inh inconclusive.
Screening CCCNC(=O)N1CCN(c2nc(C(C)C)c3c(c2C#N)CC(C)(C)OC3)CC1 returned Vaccinia Venus inconclusive, HCMV inh -65.6, FMDV inh inconclusive and VACV mCherry inh inactive.
For Cc1ccsc1C1C(C#N)=C(N)Oc2n[nH]c(C)c21 (configuration not stated) the results were Vaccinia Venus inactive, HCMV inh inactive, Marburg entry inh inconclusive, Lassa entry inh inactive, FMDV inh 32µM and VACV mCherry inh inactive.
`COC(=O)c1c(C)[nH]c2ccccc12` gave HCMV inh inactive.
CC1CN(S(=O)(=O)c2ccc(C(=O)Nc3nnc(-c4ccc5c(c4)CCCC5)o3)cc2)CC(C)O1 (configuration not stated) was read as Vaccinia Venus inconclusive, HCMV inh inactive, Marburg entry inh inactive, FMDV inh inactive and VACV mCherry inh 8.91µM.
Screening CCN1CCN(c2cc(C)c3cc(NC(=O)c4cc(OC)cc(OC)c4)ccc3n2)CC1 returned Vaccinia Venus inactive, HCMV inh -90!, Marburg entry inh inconclusive, Lassa entry inh inconclusive, FMDV inh inactive and VACV mCherry inh inactive.
`CCn1c(=O)c2c(nc3n2CCN3c2ccc(OC)cc2)n(C)c1=O` gave Vaccinia Venus inactive, HCMV inh inactive, Lassa entry inh inconclusive, FMDV inh inactive and VACV mCherry inh inactive.
For COc1cc(C#Cc2c(-c3cncn3C)n(C)c3ccc(-c4ccc(OC)nc4)cc23)cc(OC)c1 the results were Vaccinia Venus 28µM, HCMV inh inactive, FMDV inh inconclusive and VACV mCherry inh inconclusive.
CCCc1nn2c(=O)cc(COC(=O)c3cccc(NC(=O)c4ccc(OCC)cc4)c3)nc2s1 was read as Vaccinia Venus inactive, HCMV inh inactive, Lassa entry inh inconclusive, FMDV inh inactive and VACV mCherry inh inactive.
